Results from PubChem BioAssay.
The source made the active and inactive calls. Rule as the data show it, unless noted: active = inhibition above about 44%; inactive = the rest.

Legend:
[1] = StAR promoter reporter inhibitors, counter-screen for LRH-1 inverse agonist project, cell-based, luminescence, high throughput (AID 651611; in the data active = inhibition above about 28%); conditions: StAR promoter luciferase reporter counterscreen, at 3.6 µM, stronger effect = higher value
[2] = biological target: Nuclear receptor subfamily 5 group A member 2 (Homo sapiens) (UniProt O00482); experiment: NR5A2 activity suppression in reporter cells – cell-based, luminescence, confirmation (AID 651613; in the data active = inhibition above about 42%;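 also: HEK293T cells co-transfected with LRH-1 and StAR promoter luciferase reporter; 0% = vehicle wells and 100% = parental cells lacking receptor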); conditions: cell-based LRH-1 luciferase reporter, inverse agonism; at 3.6 µM; stronger effect = higher value
[3] = biological target: Steroidogenic factor 1 (Homo sapiens) (UniProt Q13285); experiment: inverse agonism at SF1 nuclear receptor – cell-based, luminescence, high throughput, counter-screen for LRH-1 inverse agonist project (AID 651614); conditions: cell-based SF1 luciferase reporter, at 3.6 µM, stronger effect = higher value;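 also: cells cotransfected with StAR promoter reporter and SF1 expression vector; 0% = vehicle on cells with receptor and 100% = vehicle on cells lacking receptor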
[4] = compounds suppressing VP16-driven luciferase signal – cell-based, luminescence, high throughput, counter-screen for LRH-1 inverse agonist project (AID 651615; in the data active = inhibition above about 33%); conditions: Gal4-VP16 luciferase reporter cells, at 3.6 µM, stronger effect = higher value

Nuclear receptor subfamily 5 group A member 2 (Homo sapiens), sequence (O00482 whole entry, looked up): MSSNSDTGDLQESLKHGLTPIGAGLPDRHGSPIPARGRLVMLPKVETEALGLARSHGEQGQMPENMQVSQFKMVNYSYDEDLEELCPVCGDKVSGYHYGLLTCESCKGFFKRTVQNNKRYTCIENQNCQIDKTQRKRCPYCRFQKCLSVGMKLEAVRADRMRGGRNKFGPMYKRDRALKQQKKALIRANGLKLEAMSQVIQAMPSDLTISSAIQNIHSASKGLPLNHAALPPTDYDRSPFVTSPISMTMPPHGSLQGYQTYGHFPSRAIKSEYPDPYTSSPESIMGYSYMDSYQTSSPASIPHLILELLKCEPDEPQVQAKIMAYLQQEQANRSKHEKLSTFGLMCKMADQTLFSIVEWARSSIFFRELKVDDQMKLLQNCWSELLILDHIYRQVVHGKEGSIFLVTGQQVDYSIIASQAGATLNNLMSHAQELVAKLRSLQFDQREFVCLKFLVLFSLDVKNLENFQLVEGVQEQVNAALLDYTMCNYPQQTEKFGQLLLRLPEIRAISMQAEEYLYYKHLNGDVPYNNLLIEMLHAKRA
Steroidogenic factor 1 (Homo sapiens), sequence (Q13285 whole entry, looked up, the tested form may be a part): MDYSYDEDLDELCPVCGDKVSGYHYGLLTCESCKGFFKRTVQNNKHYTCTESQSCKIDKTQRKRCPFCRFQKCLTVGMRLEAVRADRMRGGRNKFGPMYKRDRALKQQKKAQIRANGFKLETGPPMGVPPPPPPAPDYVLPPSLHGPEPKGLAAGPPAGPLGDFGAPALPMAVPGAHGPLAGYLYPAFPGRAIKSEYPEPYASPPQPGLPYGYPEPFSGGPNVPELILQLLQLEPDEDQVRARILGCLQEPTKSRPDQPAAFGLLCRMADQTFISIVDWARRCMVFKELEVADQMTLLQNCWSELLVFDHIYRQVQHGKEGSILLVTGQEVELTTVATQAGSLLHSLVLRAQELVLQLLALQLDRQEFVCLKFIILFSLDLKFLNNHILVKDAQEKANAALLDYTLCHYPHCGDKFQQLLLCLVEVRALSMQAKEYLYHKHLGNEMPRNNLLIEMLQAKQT

Cc1nn(CC(=O)Nc2ccc3c(c2)OCCO3)c(C)c1[N+](=O)[O-]
inhibition [1]: 11.2% (inactive) | inhibition [2]: 62.3% (active) | inhibition [3]: 51.6% (active) | inhibition [4]: 10.4% (inactive)

CCOc1cc(S(=O)(=O)NCc2ccncc2)ccc1Cl
inhibition [1]: 21.4% (inactive) | inhibition [2]: 56.6% (active) | inhibition [3]: 57.9% (active) | inhibition [4]: 55.6% (active)

Cc1c(C#N)c(O)n(CCO)c(=O)c1N=Nc1ccc2c(c1)COC2=O
inhibition [1]: 17.9% (inactive) | inhibition [2]: 39.5% (inactive) | inhibition [3]: 52.1% (active) | inhibition [4]: -1% (inactive)

COc1cc(C(=O)NC2CCN(C)CC2)ccc1Nc1ncc2c(n1)N(C1CCCCC1)CCC(=O)N2C
inhibition [1]: 60.6% (active) | inhibition [2]: 54.4% (active) | inhibition [3]: 40% (inactive) | inhibition [4]: -159% (inactive)

O=C(Nc1ccc([N+](=O)[O-])cc1)c1cccc([N+](=O)[O-])c1
inhibition [1]: 8.52% (inactive) | inhibition [2]: 65.6% (active) | inhibition [3]: 64.5% (active) | inhibition [4]: -15.3% (inactive)

O=[N+]([O-])c1cccc(-c2ccc3nnc(SCc4cccnc4)n3n2)c1
inhibition [1]: 3.6% (inactive) | inhibition [2]: 62.1% (active) | inhibition [3]: 62% (active) | inhibition [4]: 19.4% (inactive)

CCOC(=O)c1c2c(n(Cc3ccccc3)c1C)C(=O)C(=O)c1ccccc1-2
inhibition [1]: 48.7% (active) | inhibition [2]: 60.6% (active) | inhibition [3]: 71.6% (active) | inhibition [4]: 54.6% (active)

Cc1onc(-c2ccccc2Cl)c1C(=O)O/N=C(\N)c1ccc([N+](=O)[O-])o1
inhibition [1]: 10.8% (inactive) | inhibition [2]: 66.3% (active) | inhibition [3]: 62.5% (active) | inhibition [4]: -5.99% (inactive)

Oc1[nH]c2ccc(Br)cc2c1N=NC(=S)N1CCOCC1
inhibition [1]: 83.2% (active) | inhibition [2]: 93.8% (active) | inhibition [3]: 87.7% (active) | inhibition [4]: 55.5% (active)
